Common to all, as to experiment: net action potential response of A-neuron (blank-subtracted) (spikes/s (Hz)); higher = stronger excitation
Common to all, as to conditions: 10 µg on filter paper; neuron: A neuron (large spike amplitude)

Assay [1] deals with (+)-isopinocamphone A-neuron OSN class. The essentials:
(§1)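 Tungsten electrodes recorded single sensilla on one fixed antenna of live lab-reared adult Ips typographus, kept under a humidified, charcoal-filtered 1.8 L/min airstream, while 10 μg of each compound in paraffin oil on filter paper in a pipette was delivered as a 0.5 s pulse at 0.3 L/min. Pre-stimulus-corrected A-neuron or B-neuron spike counts from AutoSpike, taken in 0.5 s windows, were expressed per second, blank-subtracted and averaged over 1–4 sensilla.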

Assay [2] has as its system (5S,7S)-trans-conophthorin A-neuron OSN class. The gist of the method:
as §1

In assay [3] the test system is myrcene A-neuron OSN class. The essentials:
as §1

Assay [4] has as its system p-cymene A-neuron OSN class. The essentials:
as §1

± gives the standard deviation of the averaged measurements.

Turning to `O=Cc1ccccc1` [Benzaldehyde], the “net action potential response” value in assay [1] was 21.3 ± 15; in assay [2], -4 ± 2; in assay [3], 4; in assay [4] it was 2 ± 2.

In the case of `C=CCc1ccc(OC)cc1` [Estragole], the “net action potential response” value was -1.33 ± 1.1 in assay [1], -0.5 ± 6.6 in assay [2], -2 in assay [3] and 9.33 ± 7 in assay [4].

For `Cc1ccccc1` [Toluene], the “net action potential response” value in assay [1] amounted to 0.667 ± 3.1; in assay [2], 4 ± 2.3; in assay [3], 6; in assay [4] it was 2 ± 4.
